A549 tox: kills or reduces viability of A549 cells in Nrf2 counter-screen; 0.16% of 390,000 active; Potency, µM (doses to about 46 µM), for the others: at the highest dose activity change, negative = cytotoxicity, actives largely listed as inhibitors; A549 ARE-Fluc cells, CellTiter-Fluor viability, 18-24 h; note: % is set by controls: 0 for no effect and ±100 for the full control effect
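A549 ARE-Fluc cells in 5% FBS OPTI-MEM, 5000 cells/well, rested 2 h then exposed to compounds in concentration-response for 18-24 h at 37 °C. Viability by CellTiter-Fluor fluorescence (Ex 405/Em 525) after 30 min; luciferase luminescence (BugLite, 15 min, RT) read afterwards.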
TGFb SMAD3 inh: blocks TGF-b signaling; HepG2 CAGA-GFP TGF-b/SMAD3 reporter, GFP fluorescence, 18 h; TGF-beta stimulated, 500 pg/mL final; Potency, µM (highest dose often 46.1 µM), for inactives: at the top dose activity, negative = inhibition, most hits filed as inhibitors; 1.2% of 410,000 active; AID 588855; note: % is set by controls: 0 for no effect and ±100 for the full control effect; nearly all actives have a fitted effect of over 65% in size
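Inhibition of TGF-beta-driven CAGA-GFP reporter expression in HEPG2 cells is measured by cellular GFP fluorescence after 18 h stimulation with 500 pg/mL recombinant TGF-beta in 1% FBS medium at 37 degrees C.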
Nrf2 block: Nrf2 pathway inhibition. A549 ARE-Fluc reporter, luciferase luminescence, 18-24 h. Potency, µM (top dose mostly 46 µM), inactives show at the top dose activity change, negative = inhibition, most hits filed as inhibitors. 2.1% of 360,000 active; note: % is set by controls: 0 for no effect and ±100 for the full control effect; nearly all actives have a fitted effect of over 60% in size
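Two sequential reads on A549 ARE_Fluc cells exposed to compound for 18-24 h: a CellTiter-Fluor fluorescence read for viability, then a luciferase luminescence read for Nrf2/ARE activity.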
Nrf2 activator: activates Nrf2 signaling; AREc32 ARE-luciferase reporter (MCF7-derived line), luminescence, 24 h; Potency, µM (series often up to 46.1 µM), for inactives: at the top dose activation, hits mostly activators; 0.31% of 410,000 active; note: % of control where 0% means no effect; nearly all actives have a fitted effect of over 65% in size
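For detection, Steady-Glo was added and plates sat 30 min at RT; before that, AREc32_Fluc cells grown overnight in OPTI-MEM/5% FBS had been treated with 23 nL compound for 24 hr at 37 deg C.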
HepG2 tox: counter-screen for TGF-b inhibitors: cytotoxicity in HepG2 cells. Potency, µM (doses to about 46.1 µM), for the others: at the top dose activity change, negative = cytotoxicity, usual class: cytotoxic. HepG2 CAGA-GFP viability, ATP luminescence, 18 h. 0.76% of 410,000 active
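HepG2 CAGA-GFP cells (1000/well, DMEM with 1% FBS) received compound, then TGF-beta at 500 pg/mL final, and were incubated 18 hours at 37 degrees C. Viability was read by CellTiter-Glo luminescence. Media-only wells were set as complete cell-killing and DMSO as no toxicity.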
Numbers without * were called inactive; ? = inconclusive; · = no result shown; ! = not active in a repeat; [ ] = dose if it differs, or a comment. Most compounds without a hit are left out; they make up all but 3.6% or so of the library. Calls come from the whole dose curve; as a rule, active = well fitted curve in the direction sought with a large enough effect; inconclusive = small, poorly fitted or top-dose-only effect, or another doubt; inactive = no such curve, though single readings can be large; an effect the other way counts as inactive or inconclusive. Potency is the fitted concentration of half-maximal effect.

SMILES	A549 tox	TGFb SMAD3 inh	Nrf2 block	Nrf2 activator	HepG2 tox
CC(C)C(C)NC(=O)COc1ccc(Sc2ccc(OCC(=O)NC(C)C(C)C)cc2)cc1 (configuration not stated)	-14%	?	21µM*	0%	7%
CCOC(=O)c1ccccc1NC(=O)CSc1nc2ncccc2o1	0%	-1%	15%	3%	2µM*
COc1ccc(OC)c2c(C)ccnc12	·	7.9µM*	·	·	13µM*
COCCCNC(=O)C1CCC(=O)N(c2ccc3c(c2)OCO3)C1c1ccc(OC)cc1 (configuration not stated)	11%	-3%	5%	0%	-21%
COc1ccc(NC(=O)CSc2nnc(C)c3ccccc23)cc1	-3%	?	19%	?	0%
Cc1ccc(-c2csc(NC(=O)C3CCN(S(=O)(=O)c4cccs4)CC3)n2)cc1	-1%	-26%	?	3%	-30%
COc1ccc(-n2nc(C#N)c(Cl)cc2=O)cc1	3%	16µM*	?	?	18µM*
COc1ccc(/C=N/NC(=O)c2ccco2)cc1Cn1nc(C)c([N+](=O)[O-])c1C	?	0%	16µM*	4%	-21%
Oc1ccc2ccccc2c1C=Nc1ccccc1Br	6%	-18%	1%	4%	-16%
CCc1nnc(NS(=O)(=O)c2ccc(NC(=O)c3cccc([N+](=O)[O-])c3)cc2)s1	5%	2%	1%	-1%	4%
O=C(NCC(c1ccco1)S(=O)(=O)c1ccc(Cl)cc1)c1ccc(C(F)(F)F)cc1 (configuration not stated)	0%	16µM*	·	9%	-17%
O=c1cc(-c2ccccc2)nc2c(Cl)cc(Cl)cn12	·	-15%	·	4µM*	-50%
CCNC(=S)NNC(=O)c1cc(-c2cccc(C)c2)nc2ccccc12	-2%	-14%	·	3%	-72%
O=C(NCCN1CCOCC1)c1ccc(=O)n(Cc2ccc(Cl)cc2)c1	1%	-4%	-5%	0%	-11%
COc1cc2c(cc1OC)C(c1oc(-c3ccc(-c4cc(Cl)ccc4Cl)o3)cc1C)=NCC2	·	4%	·	·	16%
FC(F)(F)c1cccc(CON=C2CCN(c3ncc(C(F)(F)F)cc3Cl)CC2)c1	-22%	15%	?	0%	-18%
Cc1ccc(-c2nc(CS(=O)CC(=O)N3CCN(c4cccc(Cl)c4)CC3)c(C)o2)cc1 (configuration not stated)	?	?	23µM*	3%	-13%
O=C(c1ccc(S(=O)(=O)Nc2cccc(C(F)(F)F)c2)cc1)N1CCOCC1	-4%	0%	?	0%	0%
CC(C)(O)C#Cc1ccc(CN2CCN(C3CCCC3)C(CCO)C2)cc1 (configuration not stated)	11%	10%	5%	0%	-23%
COc1ccc(C(CC(=O)O)n2cnnn2)cc1 (configuration not stated)	5%	-16%	15%	0%	-5%
CC1CCC(C(C)C)C(OC(=O)Cn2c(-c3ccc(Br)cc3)[n+](C)c3ccccc32)C1 (configuration not stated)	?	13µM*	21µM*	-3%	25µM*!
CCOc1ccccc1NC(=O)CCC(=O)Nc1ccccc1OCC	-15%	2%	-27%	0%	-18%
CC1Cc2ccccc2N1S(=O)(=O)c1cccs1 (configuration not stated)	?	-4%	?	0%	2%
CCN(CC)CCN(CC(=O)N(C1CCCCC1)C1CCCCC1)C(=O)c1cccnc1	-10%	4%	9%	0%	9%
O=C1CC(=Nc2ccc([N+](=O)[O-])cc2)NN1c1c(Cl)cc(Cl)cc1Cl	·	16µM*	·	0%	-70%
SMILES	A549 tox	TGFb SMAD3 inh	Nrf2 block	Nrf2 activator	HepG2 tox
O=[N+]([O-])c1ccc(O)c(-c2ccnc3cc(-c4ccccc4)nn23)c1	16µM*	?	18µM*	9%	-49%
N#Cc1ccc(NC(=O)COC(=O)C2Cc3ccccc3CN2C(=O)c2ccccc2)cc1 (configuration not stated)	?	0%	7.3µM*	-1%	-24%
CCc1cccc(-n2c(=O)c3cccnc3n2CC(=O)Nc2ccc(OC)c(Cl)c2)c1	6%	-15%	8.2µM*	4%	-4%
CC1(C)CC(=O)C(C(=S)Nc2ccccc2)=C(NCCN2CCOCC2)C1	-7%	-34%	7%	0%	-7%
Oc1ccc(-c2csc(-c3c[nH]c4ccccc34)n2)c(O)c1	0%	-30%	?	15%	-12%
NS(=O)(=O)c1ccc(N/N=C/c2cn(-c3ccccc3)nc2-c2ccccc2)c([N+](=O)[O-])c1	21µM*	5.6µM*	23µM*	0%	6.3µM*
CCCn1c(=O)c(C(=O)Nc2ccccc2C(=O)OC)c(O)c2ccccc21	-7%	-6%	3%	11%	-19%
CC(CCc1ccccc1)NS(=O)(=O)c1ccccc1Cl (configuration not stated)	0%	-16%	-13%	0%	-11%
CCCOc1nc2c(c(=O)n(C)c(=O)n2C)n1C	-4%	10%	-23%	0%	2%
c1ccc(OCCn2c(COc3ccccc3)nc3ccccc32)cc1	1%	?	4%[9.27 µM]	4%	-42%
CCN1C(=O)c2ccccc2Sc2ccc(NC(=O)Nc3cc(C)cc(C)c3)cc21	6%	6.3µM*	28%	-1%	-30%
CCOc1cc(CNCCO)cc(Br)c1OCc1ccc(Cl)cc1Cl	-3%	?	-9%	-4%	16µM*
CCn1c(=O)n(CC)c2cc(NC(=O)CSc3ccc([N+](=O)[O-])cn3)ccc21	-1%	-22%	-20%	-1%	-11%
O=C(NCCc1ccccc1)c1ccc(CSc2nc3ccncc3n2Cc2cccc(F)c2)cc1	-4%	?	?	2%	-6%
COc1ccc(CC(N)c2csc(NC(=O)Nc3ccc(OC)cc3)n2)cc1 (configuration not stated)	·	?	·	5%	-82%
O=C/C=C/c1c(-c2ccccc2)cc2oc3ccccc3cc1-2	-2%	11µM*	?	?	16µM*
CC(=O)Nc1ccc(S(=O)(=O)N2CCN=C2SCc2ccc([N+](=O)[O-])cc2)cc1	-2%	-9%	8.2µM*	7%	-26%
Cc1ccccc1OCC(=O)Nc1ccc2nc(SCC(=O)N3CCCC3)sc2c1	-22%	-1%	18µM*	6%	-29%
C=C1C(=O)c2sccc2C(c2ccc(OC)c(OC)c2)C1COC(C)=O (configuration not stated)	-19%	0.71µM*	?	-4%	4.5µM*
COc1ccccc1C(=O)N(Cc1nc(-c2ccc(Cl)cc2)no1)C(C)C	-11%	-15%	21µM*	0%	-31%
COC(=O)Cc1cc(=O)n2[nH]c(SC)nc2n1	2%	11%	-2%	0%	-2%

From PubChem BioAssay
